# VDR inhibitor = Inhibitors of the vitamin D receptor (VDR): qHTS | VDR-SRC2-3 peptide fluorescence polarization, 2 h | AID 504847, 2011 | Potency, µM, for the others: max response, negative = inhibition, actives largely listed as inhibitors | Vitamin D3 receptor (Homo sapiens), P11473 | 400,000 tested, 0.93% active; further: potency means the concentration at half of the fitted maximal effect
#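 Fluorescence polarization assay of small-molecule disruption of VDR binding to coregulator peptide SRC2-3. Compounds and controls pin-transferred, then read after 2 h incubation at ambient room temperature.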
# GALK inh = qHTS Assay for Inhibitors of Human Galactokinase (GALK). 270,000 tested, 0.007% active. AID 1868, 2009. Potency, µM (doses to about 57.5 µM), without a hit: at the highest dose activity change, negative = inhibition, most hits filed as inhibitors. P51570. Purified GALK, Kinase-Glo residual ATP luminescence; further: potency means the concentration at half of the fitted maximal effect
#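 Compounds were pin-transferred into ATP buffer (35 uM final), then GALK plus galactose (5 nM, 100 uM final) was added. After 1 h at room temperature, Kinase-Glo Plus was added and luminescence read after 10 min.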
# PLK1 PBD block = qHTS for Inhibitors of PLK1-PDB (polo-like kinase 1 - polo-box domain): Primary Screen; Serine/threonine-protein kinase PLK1 (Homo sapiens), P53350; 360,000 tested, 2.8% active; Potency, µM, for the others: max response, negative = inhibition, actives largely listed as inhibitors; Plk1 PBD binding of FITC phosphopeptide, fluorescence polarization; further: potency means the concentration at half of the fitted maximal effect; series mostly up to about 57 µM; nearly all actives have a fitted effect of over 65% in size
# USP1-UAF1 inh = Inhibitors of USP1/UAF1: Primary Screen. Ubiquitin carboxyl-terminal hydrolase 1 (Homo sapiens), O94782. recombinant USP1/UAF1, Ub-Rhodamine cleavage fluorescence. Potency, µM (series often up to 57.1 µM), for the others: at the highest dose activity change, negative = inhibition, most hits filed as inhibitors. 390,000 tested, 0.23% active; further: potency means the concentration at half of the fitted maximal effect; nearly all actives have a fitted effect of over 60% in size
# Target sequence (O94782 whole entry, looked up): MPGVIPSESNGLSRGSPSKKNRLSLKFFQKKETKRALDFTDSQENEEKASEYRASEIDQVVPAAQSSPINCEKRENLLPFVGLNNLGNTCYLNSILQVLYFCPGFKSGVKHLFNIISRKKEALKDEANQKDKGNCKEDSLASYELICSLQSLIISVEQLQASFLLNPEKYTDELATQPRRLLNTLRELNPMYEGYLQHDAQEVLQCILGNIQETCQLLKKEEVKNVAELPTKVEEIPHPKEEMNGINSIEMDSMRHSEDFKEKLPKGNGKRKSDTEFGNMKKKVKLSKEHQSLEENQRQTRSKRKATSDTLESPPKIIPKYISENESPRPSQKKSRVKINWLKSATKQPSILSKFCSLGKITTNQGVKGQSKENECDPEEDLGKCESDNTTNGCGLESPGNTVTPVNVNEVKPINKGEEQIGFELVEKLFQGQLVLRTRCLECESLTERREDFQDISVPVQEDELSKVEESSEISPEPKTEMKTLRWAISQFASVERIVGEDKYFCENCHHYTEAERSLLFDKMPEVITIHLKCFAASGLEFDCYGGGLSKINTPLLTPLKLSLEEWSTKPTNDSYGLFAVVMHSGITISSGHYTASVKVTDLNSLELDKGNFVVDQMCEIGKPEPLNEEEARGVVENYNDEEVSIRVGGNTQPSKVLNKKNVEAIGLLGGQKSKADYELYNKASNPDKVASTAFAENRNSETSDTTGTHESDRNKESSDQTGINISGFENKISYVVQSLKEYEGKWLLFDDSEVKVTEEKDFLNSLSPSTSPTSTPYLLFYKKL
#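 USP1/UAF1 complex at 1 nM was preincubated with compound for 15 min at room temperature, then Ub-Rho substrate (150nM final) was added. Fluorescence (480/540 nm) was read kinetically, 6 reads every 60 seconds.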
# USP2a block = qHTS Assay for Inhibitors of Ubiquitin-specific Protease USP2a Using CHOP2 as the Reporter; USP2 core, Ub-CHOP2 coupled fluorogenic reporter, 485/531; Potency, µM (series often up to 38.3 µM), for the others: at the top dose activity change, negative = inhibition, hits mostly inhibitors; AID 463254, 2010; 330,000 tested, 0.01% active; Ubiquitin carboxyl-terminal hydrolase 2 (Homo sapiens), O75604;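 further: potency means the concentration at half of the fitted maximal effect; plate controls were DMSO wells for no effect and full inhibition by NEM control for full effect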
#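 Deubiquitinase activity read as fluorescence (485/531 nm) after Ub-CHOP2 cleavage activates the enterokinase reporter on its substrate; USP2 core 10nM, Ub-CHOP2 and substrate 25nM each, 30min compound preincubation then 60min RT; data normalized to NEM, curves fitted.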
# Coupling enz = qHTS Assay for Inhibitors of Fructose-1,6-bisphosphate Aldolase from Giardia Lamblia: Coupling assay counterscreen | coupling enzyme system counterscreen, AmpLite Red fluorescence | activity change, negative = inhibition, % at 58.2 µM, hits read low | 290,000 tested, 0.67% active | AID 2472, 2010; in the data active means activity change below about -30%
#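 Compounds tested against the coupling enzymes alone at 57.5 uM final; readout was AmpLite Red fluorescence (525/598 nm) after 20 min at RT.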
# Starred values were filed as active, the others as inactive; ? = inconclusive; . = not tested or not shown. Shown are actives, neighbours in structure and some others; about 3.2% of the full set was active somewhere. Unless noted, the call rests on the fitted dose curve; in most records, active means well fitted curve in the direction sought with a large enough effect; inconclusive means small, poorly fitted or top-dose-only effect, or another doubt; inactive means no such curve, though single readings can be large; an effect the other way counts as inactive or inconclusive. Unless noted, on the % scale 0 is the no-effect control and ±100 the full control effect.
SMILES,VDR inhibitor,GALK inh,PLK1 PBD block,USP1-UAF1 inh,USP2a block,Coupling enz
COc1ccc(C2Nc3ccccc3C(=O)N2Cc2ccco2)cc1COc1c(C)cccc1C (centres undefined),14.1µM*,.,.,.,.,.
Cc1ccc(C(=O)N(Cc2nc(-c3ccc(C)cc3)no2)C(C)C)cc1,31.5%,2.0%,0.0%,-15.6%,0.7%,-0.3
Cc1c(CC(=O)NCCCC(=O)O)c(=O)oc2cc3c(cc12)CCC(C)(C)O3,?,.,26.7µM*,-21.8%,2.9%,1.1
CCOc1ccc2nc(SCC(=O)NCc3ccc(OC)c(OC)c3)[nH]c2c1,?,9.3%,26.7µM*,-22.9%,-2.2%,-12.1
CC(C)(C)OC(=O)N(CCc1ccccc1)Cc1ccc(OCc2cccc(NC(=O)C3CC3)c2)cc1,-26.2%,.,-8.9%,-15.1%,.,.
Cc1c(OCc2ccc(C(=O)O)cc2)ccc2c(-c3ccccc3)cc(=O)oc12,79.4µM*,7.9%,?,?,-0.2%,19.6
CN(C)c1ccc(-c2nccc(NCc3cccs3)n2)cc1,-19.6%,.,.,.,.,-0.2
Cn1c(=O)c2ccccc2n2c(=S)[nH]nc12,-2.3%,16.9%,-24.8%,-16.7%,-1.5%,0.0
O=C1NC(=S)SC1=Cc1ccccc1Br,?,.,0.0%,-23.3%,.,.
COc1cc(CN2CCC(C(=O)NC(c3ccc(F)cc3)c3ncccc3C)CC2)cc(OC)c1 (centres undefined),.,.,3.7%,.,.,.
CC(=O)c1cccc2c(O)c(C3=Nc4ccccc4C3=O)[nH]c12,56.2µM*,1.4%,?,?,2.4%,-48.2*
O=C(CSc1cccc[n+]1[O-])CSc1cccc[n+]1[O-],-8.5%,0.4%,1.5%,-16.8%,0.5%,0.9
Nc1nc(SCc2ccccc2Cl)ns1,-5.6%,-3.1%,29.9µM*,-23.2%,0.0%,-0.5
Cc1ccc(C2C(C#N)=C(N)Oc3c2oc(CO)cc3=O)o1 (centres undefined),-7.5%,5.9%,-4.4%,-11.3%,0.4%,-37.7*
COCCNc1ncnc2ccc(-c3cccc(NS(C)(=O)=O)c3)cc12,?,.,.,.,.,-2.3
CCOc1ccccc1Nc1nnc(SCC(=O)NC2CC2)s1,-16.4%,.,0.2%,-18.7%,-0.5%,.
CCN1CCN(C(=O)C(C)Nc2cc(Cl)c(OC)cc2OC)CC1 (centres undefined),-6.2%,8.8%,-5.5%,-4.9%,5.3%,-43.0*
O=C(O)CCCCCN1C(=O)C(O)=C(C(=O)/C=C/c2ccccc2)C1c1ccccc1[N+](=O)[O-] (centres undefined),-7.0%,0.0%,33.6µM*,-8.1%,1.3%,-11.7
Cc1cc(C)c2[nH]c(=O)c(C(c3nnnn3C(C)(C)C)N(Cc3ccco3)CC3CCCO3)cc2c1 (centres undefined),9.2%,1.0%,-4.4%,-3.1%,-3.3%,-40.2*
CCCCn1c(=O)c2ccccc2n2c(=S)[nH]nc12,7.4%,-3.3%,26.7µM*,-19.0%,-2.1%,2.2
CCOc1ccc(OCC(=O)OCn2c(SC)nnc(C)c2=O)cc1,2.7%,-2.3%,-6.7%,-14.7%,4.7%,4.0
O=C(O)c1cccc(Cn2c(Cl)c(/C=N/NC(=O)c3cc4ccccc4cc3O)sc2=O)c1,?,-13.9%,26.7µM*,?,-1.6%,13.6
COc1ccc(CCNS(=O)(=O)CCNC(=O)c2ccc3c(c2)OCO3)cc1OC,25.3%,.,-5.6%,-3.5%,0.4%,.

# Bioassay records as filed in PubChem BioAssay.
